Screens from PubChem.
Compounds with a hit are over-represented: about 4% of the library has one in this group of screens.
NLRP3 yeast inh: inhibitors of NALP3 inflammasome in yeast. inhibition, % at 10 µM. AID 2825. actives 0.39% (n = 330,000). Yeast reconstituted NLRP3/ASC/caspase-1, beta-gal luminescence, 24 h;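 active = inhibition of 50% or more; inactive = inhibition below 50%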;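 note: plate controls were induced DMSO wells for no effect and uninduced yeast grown without galactose for full effect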
tim23-1 inh: tim23-1 yeast growth inhibition | actives 1.3% (n = 330,000) | inhibition, % at 20 µM | S. cerevisiae tim23-1 growth, BacTiter-Glo luminescence, 24 h | AID 463212;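 active = growth inhibition of the mutant yeast at or above 50%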;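 note: temperature-sensitive mutant grown at 25 °C; plate controls were DMSO-treated mutant yeast for no effect and medium wells lacking yeast for full effect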
tim10-1 inh: tim10-1 yeast growth inhibition; S. cerevisiae tim10-1 ts strain growth, BacTiter-Glo, 24 h; inhibition, % at 20 µM; AID 463190; actives 2.2% (n = 330,000);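 active = inhibition of at least 40%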;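 note: mutant grown at 25 °C; 0% = DMSO wells with yeast and 100% = wells holding no yeast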
NALP1 inh: inhibitors of NALP1 inflammasome in yeast. S. cerevisiae NALP1/ASC/caspase-1 growth, X-gal OD620, 72 h. actives 0.61% (n = 280,000). inhibition, % at 10 µM; in the data active = inhibition mostly above about 24%, no sharp cut-off; inactive = mostly below about 32%
TIM10 inh: growth inhibitors of TIM10 yeast strain | S. cerevisiae TIM10 strain growth, BacTiter-Glo luminescence, 24 h | inhibition, % at 10 µM | actives 1.4% (n = 330,000) | AID 463195;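 active = inhibition of 40% or more at the single tested concentration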;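 note: wild-type TIM10 isogenic control strain grown at permissive 25 °C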
tim10 confirm: confirmation of TIM10 yeast growth inhibitors. S. cerevisiae tim10 strain growth, BacTiter-Glo luminescence, 24 h. inhibition, % at 10 µM. shares compounds with TIM10 inh. actives 63% (n = 4,600);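 active = inhibition of yeast growth at or above a set limit in either of two replicates at 10 µM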;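 note: this counterscreen used the strain with wild-type TIM10; 0% = yeast with DMSO and 100% = medium wells lacking yeast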
Numbers without * were called inactive; . = no result shown.

SMILES | NLRP3 yeast inh | tim23-1 inh | tim10-1 inh | NALP1 inh | TIM10 inh | tim10 confirm
CCC(C)(C)C1CCc2[nH]nc(C(=O)NCc3ccc(OC)cc3)c2C1 (centres undefined) | 10.9 | 31.5 | 18.7 | . | -0.2 | .
O=C(NC1CCCCCCC1)NC1CCCCC1 | 25.7 | 32.8 | 29.6 | 9.8 | 49.6* | 23.5
COc1ccc(C(=O)O/N=C(\N)c2ccccn2)cc1 | 16.6 | 48.8 | 34.2 | -1.8 | 42.2* | 35.8*
CNc1nnc(-c2cc3cc(Cl)ccc3oc2=O)s1 | 11.8 | 23.1 | 17.7 | 6.9 | 46.2* | 32.7*
Fc1ccc(CSc2ncnc3c2oc2ccccc23)cc1 | . | . | . | 30.8 | . | .
COc1ccc(C(=O)/C=C/C(=O)N(Cc2ccccc2)C(C(=O)NC2CCCCC2)c2ccncc2)c(O)c1 (centres undefined) | -2.2 | 34.0 | 18.2 | -43.5 | 22.7 | .
Cc1ccc(C(=O)N2CC(C)OC(C)C2)cc1S(=O)(=O)N1CCCCC1 (centres undefined) | 18.8 | 18.6 | 18.8 | . | 19.1 | .
NNc1nc2c(-c3ccc(Cl)cc3)nnn2c2ccccc12 | -2.0 | 21.1 | 21.8 | -8.8 | 69.3* | 70.0*
CN(C)CCCN1C(=O)C2CCc3[nH]c4ccccc4c3C2C1=O (centres undefined) | 0.3 | 0.0 | 12.3 | 20.1 | -5.6 | .
CC1C(=O)C(C)(C)C(=O)OC1c1ccccc1 (centres undefined) | 3.9 | 11.2 | 1.3 | 7.6 | 12.9 | .
CC(=O)c1ccc(OC(=O)N(c2ccccc2)c2ccccc2)cc1 | 14.6 | 38.7 | 24.7 | 2.9 | 62.7* | 8.6
C=CCn1c(-c2ccc(OC)cc2)csc1=Nc1c(C)n(C)n(-c2ccccc2)c1=O | 5.6 | 48.3 | 36.6 | 1.1 | 41.7* | 33.1*
COC(=O)c1ccccc1NC(=O)C1CCCN(S(=O)(=O)c2ccc(F)cc2)C1 (centres undefined) | 33.3 | 39.8 | 26.7 | 36.6 | 9.9 | .
C/C(=N\NC(=S)NC1CCCCC1)c1ccc(O)cc1 | -4.7 | 39.7 | 32.5 | 16.8 | 48.9* | 41.9*
CCCCCCOC(=O)Sc1nc2ccccc2o1 | 21.9 | 37.8 | -18.9 | 5.2 | 76.9* | 72.0*
CCn1c(Cl)c(C=O)s/c1=N\S(=O)(=O)c1ccccc1 | -11.1 | 26.6 | 33.6 | 17.7 | 42.7* | 1.2
COc1cc(/C=N/NC(=O)Nc2ccccc2)ccc1OC(C)=O | -21.3 | 14.1 | 12.7 | 20.5 | 19.5 | .
Cn1c(=O)c2sccc2n2c(CCCC(=O)NC3CCN(Cc4ccccc4)CC3)nnc12 | 4.4 | -10.9 | -2.8 | 12.1 | -18.8 | .
COc1ccc(Cl)cc1NC(=O)CN(C)C(=O)CCSc1ccc(C)cc1 | 19.3 | 32.7 | -7.4 | . | 0.4 | .
Cc1cccc(N=c2c([N+](=O)[O-])nn(-c3ccc(Cl)cc3)n2O)c1 | 16.2 | 29.4 | -18.3 | 8.7 | -139.2 | .
CNc1ccc(/C=C/C(=O)c2cccc3ccccc23)cc1[N+](=O)[O-] | 29.2 | 39.1 | 39.4 | 22.7 | 44.6* | -8.6
Cc1ccc(NC(=S)N/N=C2/CCCCc3ccccc32)cc1 | 45.2 | 37.3 | 27.0 | . | 45.0* | 38.0*
CCOc1ccc(N/C(N)=N/c2nc(CSc3nnnn3-c3ccccc3)cc(=O)[nH]2)cc1 | -1.0 | -7.6 | -11.3 | -3.3 | -3.6 | .
COc1ccc(CC(=O)NNC(=O)CSc2nc(C)c(C)c(=O)[nH]2)cc1 | -5.7 | -1.8 | 6.8 | -4.5 | 14.5 | .
CCN=c1scc(-c2ccccc2)n1/N=C/c1ccccn1 | 11.7 | 34.7 | 35.7 | 28.0 | 45.3* | 23.8
SMILES | NLRP3 yeast inh | tim23-1 inh | tim10-1 inh | NALP1 inh | TIM10 inh | tim10 confirm
COc1ccc(C(=O)/C=C/C(=O)N(Cc2ccc(F)cc2)C(C(=O)NC2CCCCC2)c2ccncc2)c(O)c1 (centres undefined) | 13.4 | 38.4 | 31.8 | -33.8 | 44.1* | 0.3
CC(C)(C)c1ccc(/C=N/NC(=S)NC2CCCCC2)cc1 | 14.8 | 36.6 | 34.6 | 9.2 | 95.9* | 47.7*
S=c1[nH]nc(-c2ccc(Cl)cc2)n1/N=C/c1ccco1 | 28.7 | 14.7 | -0.3 | 6.6 | 24.7 | .
CSc1cccc(N2CC(C(=O)Nc3cccc(S(=O)(=O)N4CCCC4)c3)CC2=O)c1 (centres undefined) | 24.9 | 6.4 | -2.0 | . | -1.4 | .
CN1/C(=C\C(=O)COC(=O)c2ccc([N+](=O)[O-])o2)C(C)(C)c2ccccc21 | 24.0 | -289.9 | 15.7 | -3.1 | 65.4* | 75.0*
CNC(=O)C12CCC(C)(c3nc4cc(C)c(C)cc4nc31)C2(C)C (centres undefined) | 3.3 | 30.7 | 27.0 | -12.2 | 14.5 | .
Cc1ccc(NC(=O)c2cccs2)cc1[N+](=O)[O-] | 22.8 | 36.2 | 17.8 | 21.0 | 44.9* | 12.1
Fc1ccc(CNCC2CCCO2)cc1 (centres undefined) | 26.3 | -0.1 | 0.1 | -79.2 | 96.6* | -10.4
CCOC(=O)C1(CCOc2ccccc2)CCN(Cc2cc(OC)c3c(c2)OCO3)CC1 | 10.9 | 12.9 | -10.8 | 20.4 | 12.5 | .
COc1ccc(/C=N/NC(=O)c2cc(-c3ccccc3)nc3ccccc23)cc1O | 3.1 | 27.0 | 28.1 | -11.4 | 19.3 | .
Oc1ccc(/C=N/Nc2ccnc3cc(Cl)ccc23)c(O)c1 | 19.8 | 6.7 | 5.5 | . | 47.4* | 36.0*
O=C(c1ccc(Br)cc1)C(CN1CCOCC1)c1ccccc1 (centres undefined) | 20.3 | -19.7 | -122.8 | 39.3* | 50.6* | 59.6*
N/C(=N\OC(=O)c1ccc2c(c1)OCO2)c1ccc(Cl)cc1 | 45.5 | 47.3 | 32.7 | 12.2 | 47.8* | 46.5*
COc1ccc(/C=N/NC(=O)c2ccco2)cc1Cn1nc(C)cc1C | 13.2 | 22.0 | 30.6 | 15.0 | 17.7 | .
COc1ccccc1-n1c2nc3ccccc3nc2c2c(=O)n(-c3cc(C)cc(C)c3)cnc21 | 23.2 | 33.5 | 26.4 | 22.3 | 25.0 | .
Oc1cccc2c(NC(=S)Nc3ccc(SC(F)F)cc3)cccc12 | 41.1 | 47.5 | 38.2 | 26.5 | 52.1* | 41.7*
N#C/C(=C\c1ccc([N+](=O)[O-])o1)c1nc2ccccc2[nH]1 | -3.7 | -144.2 | 28.5 | 101.1* | 58.6* | 66.1*
CCOC(=O)c1ccc(NC(=O)c2ccccc2)cc1 | 42.1 | 15.0 | 13.2 | 18.9 | 18.0 | .
O=c1c2cc(F)ccc2sn1-c1ccc(F)cc1 | 18.9 | 37.3 | 19.9 | . | 46.6* | 56.8*
COc1ccc(/C=C/C(=O)c2cc(F)ccc2OC(=O)c2ccccc2OC)cc1OC | . | . | . | -11.5 | . | .
O=c1[nH]c(NNC(=S)NC2CCCCC2)nc2c1C1(CCCC1)Cc1ccccc1-2 | 0.7 | 40.0 | 28.8 | . | 40.6* | 32.5*
Cc1ccccc1NC(=S)NC(=O)CCc1ccccc1 | 6.3 | 44.4 | 25.8 | -15.2 | 44.2* | 35.5*
CCCc1ccc(OCC(=O)Nc2cc(S(=O)(=O)CC)ccc2O)cc1 | 20.9 | 6.4 | -1.0 | -6.6 | -13.7 | .
O=C(N/N=C/c1ccccn1)c1cc(-c2ccc3ccccc3c2)n[nH]1 | 11.6 | 39.7 | 26.6 | 14.1 | 60.2* | -22.6
C=CCNc1nc(Nc2ccc([N+](=O)[O-])cc2)nc(N2CCCC2)n1 | 5.8 | 25.9 | 34.7 | -1.8 | 23.1 | .
Cc1cccc(NC(=O)c2ccc([N+](=O)[O-])o2)n1 | 3.2 | -18.5 | 5.2 | -12.8 | 59.8* | -26.1
NC(=O)CC(NC(=O)c1cccc(Br)c1)c1ccc(NCCN2CCOCC2)c([N+](=O)[O-])c1 (centres undefined) | -3.6 | -5.3 | 7.3 | . | 42.8* | -11.6
COc1ccc(CNC(=S)N/N=C(\C)c2ccc(OC)cc2)cc1 | 6.7 | -11.4 | 33.8 | 11.9 | 43.6* | 43.9*
